Many of the other results were omitted from the sample, so hits are more common in it than they were.
IDE exosite FP – exo-site inhibitors of human IDE, primary screen, biochemical, fluorescence anisotropy, probe displacement. AID 1259349, 2017. actives 6.3% (n = 17,000). Insulin-degrading enzyme (Homo sapiens), P14735. purified IDE, FL-6b probe fluorescence polarization; stronger effect = lower value. z-score at 20 µM;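 active = z-score of -3 or lower, meaning strong loss of probe binding signal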;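 also: His-tagged human IDE residues 42-1019 made in E. coli with 30 nM FL-6b probe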
Target sequence (P14735 42-1019 limits assumed): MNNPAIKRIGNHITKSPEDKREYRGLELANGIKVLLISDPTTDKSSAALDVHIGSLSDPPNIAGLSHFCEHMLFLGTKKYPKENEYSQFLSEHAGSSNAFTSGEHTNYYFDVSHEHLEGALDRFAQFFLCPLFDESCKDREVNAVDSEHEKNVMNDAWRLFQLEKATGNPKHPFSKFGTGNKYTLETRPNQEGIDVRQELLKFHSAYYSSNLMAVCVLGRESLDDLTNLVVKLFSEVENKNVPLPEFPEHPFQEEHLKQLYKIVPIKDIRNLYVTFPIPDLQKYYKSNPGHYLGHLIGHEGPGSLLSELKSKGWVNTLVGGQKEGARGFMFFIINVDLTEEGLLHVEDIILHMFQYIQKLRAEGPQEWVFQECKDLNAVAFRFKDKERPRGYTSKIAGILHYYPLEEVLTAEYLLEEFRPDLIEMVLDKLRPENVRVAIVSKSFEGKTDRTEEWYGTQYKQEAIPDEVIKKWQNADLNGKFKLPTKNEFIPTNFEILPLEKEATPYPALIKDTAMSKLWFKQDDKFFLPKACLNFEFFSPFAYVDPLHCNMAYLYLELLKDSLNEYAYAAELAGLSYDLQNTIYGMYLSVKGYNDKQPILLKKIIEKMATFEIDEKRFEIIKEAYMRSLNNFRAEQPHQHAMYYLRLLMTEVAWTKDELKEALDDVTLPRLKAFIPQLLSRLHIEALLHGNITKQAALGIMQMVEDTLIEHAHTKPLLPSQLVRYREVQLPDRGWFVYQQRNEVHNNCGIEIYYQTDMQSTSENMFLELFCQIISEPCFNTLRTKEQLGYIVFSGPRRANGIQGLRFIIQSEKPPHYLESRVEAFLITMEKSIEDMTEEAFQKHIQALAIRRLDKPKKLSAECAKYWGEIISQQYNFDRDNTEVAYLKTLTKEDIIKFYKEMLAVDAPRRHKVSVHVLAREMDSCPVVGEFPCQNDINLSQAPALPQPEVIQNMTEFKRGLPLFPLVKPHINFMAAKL
* marks the source's active call; other numbers are inactive results.

SMILES	IDE exosite FP
OC[C@@H]1[C@@H](c2ccc(C#Cc3ccccc3)cc2)[C@@H]2CN(CC3CCOCC3)CCCCN12	-2.6
OC[C@@H]1[C@@H](c2ccc(-c3cccnc3)cc2)[C@H]2CN(CC3CC3)CCCCN12	-1.2
O=C(Nc1ccccc1F)N1CC(=O)N2[C@H](CO)[C@@H](c3ccc(-c4ccccc4)cc3)[C@H]2C1	-1.4
O=C(CC(F)(F)F)N1C[C@@H]2[C@H](c3ccccc31)[C@H](CO)N2CC1CCOCC1	-0.45
CS(=O)(=O)N1C[C@@H](O)COC[C@H]2O[C@@H](CC(=O)NCc3ccccc3)CC[C@@H]21	0.72
CCC(=O)N1CC(=O)N2[C@@H](CO)[C@H](c3ccc(-c4ccncc4)cc3)[C@@H]2C1	1.6
COc1ccccc1NC(=O)N1CCCCN2[C@H](C1)[C@@H](c1ccc(C#Cc3ccccc3)cc1)[C@@H]2CO	2.6
OC[C@@H]1[C@H](c2ccc(-c3ccncc3)cc2)[C@@H]2CN(Cc3ccccn3)CCCCN12	4.1
CN1CCN(C(=O)C[C@@H]2CC[C@@H]3[C@@H](COc4ccc(NC(=O)c5cccs5)cc4C(=O)N3C)O2)CC1	-0.83
COc1ccccc1-c1ccc([C@H]2[C@H](CO)N3CCCCN(Cc4ccncc4)C[C@@H]23)cc1	-8*
CCC(=O)N1CCCCN2[C@@H](CO)[C@H](c3ccc(C#Cc4cccnc4)cc3)[C@@H]2C1	-5.4*
CC(C)(O)C#Cc1ccc([C@@H]2[C@H]3CN(C(=O)c4ccncc4)CCCCN3[C@H]2CO)cc1	0.019
COc1cccc(-c2ccc([C@H]3[C@@H](CO)N4CCCCN(C(=O)NC(C)C)C[C@H]34)cc2)c1	-8.1*
N#C[C@@H]1[C@H](c2ccc(-c3ccccc3)cc2)[C@H](CO)N1C(=O)Cc1ccccc1	2
C[C@@H]1CN([C@H](C)CO)C(=O)c2cc(NC(=O)Nc3cccc4ccccc34)ccc2O[C@H]1CN(C)S(=O)(=O)c1cccs1	-1.6
Cc1cc(C(=O)Nc2ccc3c(c2)C(=O)N(C)[C@@H]2CC[C@@H](CC(=O)NCc4ccc(-c5ccccc5)cc4)O[C@H]2CO3)no1	-0.44
COc1ccc(-c2ccccc2[C@H]2[C@@H](C#N)N(C(=O)C3CC3)[C@H]2CO)cc1	3
CN1C(=O)c2cc(NS(=O)(=O)c3cccc(F)c3)ccc2OC[C@H]2O[C@@H](CC(=O)N3CCc4ccccc4C3)CC[C@H]21	-0.95
Cc1ccc(-c2ccc([C@@H]3[C@H]4CN(C(=O)c5cccnc5)CC(=O)N4[C@H]3CO)cc2)cc1	-3.6*
CC(C)NC(=O)N1CCCCN2[C@H](CO)[C@@H](c3ccc(C#Cc4ccccc4F)cc3)[C@@H]2C1	-0.26
C[C@@H](O)C#Cc1ccc([C@H]2[C@@H](CO)N3CCCCN(C(=O)c4ccc(F)cc4)C[C@@H]23)cc1	3.3
O=C(c1cccnc1)N1CC(=O)N2[C@@H](CO)[C@@H](c3ccc(C#CCC4CCCC4)cc3)[C@@H]2C1	1.7
CCCNC(=O)N1[C@H](CO)[C@H](c2ccccc2)[C@H]1CNC(=O)C1CCC1	0.28
O=C(c1cccnc1)N1CCCCN2[C@@H](CO)[C@H](c3ccc(C#Cc4ccccn4)cc3)[C@@H]2C1	-7.7*
CN(C)C(=O)c1ccc(-c2ccc([C@@H]3[C@@H](CO)N4C(=O)CN(C(=O)C5CCC5)C[C@@H]34)cc2)cc1	-0.014
SMILES	IDE exosite FP
O=C(C1CCOCC1)N1CC(=O)N2[C@H](C1)[C@H](c1ccc(Br)cc1)[C@@H]2CO	3.1
O=C(CN1CCOCC1)N1CCCCN2[C@H](CO)[C@@H](c3ccc(/C=C/c4ccccc4)cc3)[C@@H]2C1	-3.7*
C[C@@H]1CN([C@H](C)CO)C(=O)c2cc(N(C)C)ccc2O[C@@H]1CN(C)Cc1ccc(Oc2ccccc2)cc1	-2.3
CCCC#Cc1ccc([C@@H]2[C@@H](CO)N3C(=O)CN(C(=O)CN4CCOCC4)C[C@H]23)cc1	1.8
COc1ccc(C#Cc2ccc([C@@H]3[C@@H](CO)N4CCCCN(C)C[C@@H]34)cc2)cc1	0.079
COc1ccccc1-c1ccc([C@H]2[C@H](CO)N3CCCCN(S(=O)(=O)c4cn(C)cn4)C[C@@H]23)cc1	0.67
Cc1ccccc1-c1ccc([C@@H]2[C@@H](CO)N3CCCCN(S(=O)(=O)c4ccc(F)cc4)C[C@@H]23)cc1	-18*
O=C(c1ccncc1)N1CC(=O)N2[C@H](CO)[C@@H](c3ccc(C#CCC4CCCC4)cc3)[C@H]2C1	2.6
Cc1cccc(-c2ccc([C@H]3[C@@H](CO)N4CCCCN(C(=O)c5cccnc5)C[C@@H]34)cc2)c1	-0.85
COCC#Cc1ccc([C@H]2[C@H](CO)N3CCCCN(Cc4cncnc4)C[C@@H]23)cc1	3.8
CCS(=O)(=O)N1CCCCN2[C@@H](CO)[C@H](c3ccc(C#Cc4ccccc4OC)cc3)[C@@H]2C1	-5.9*
COc1ccccc1NC(=O)N1CC(=O)N2[C@H](CO)[C@H](c3ccc(C#Cc4ccccc4)cc3)[C@@H]2C1	-3
COc1ccc(-c2ccc([C@H]3[C@@H](CO)N4C(=O)CN(C(=O)c5cccnc5)C[C@H]34)cc2)cc1	-4.9*
O=C(CN1CCOCC1)N1[C@H](CO)[C@@H]2c3ccccc3NC[C@@H]21	3.2
CC(=O)N1CCCCN2[C@H](CO)[C@H](c3ccc(-c4cccc(C)c4)cc3)[C@H]2C1	-12*
CO[C@H]1CN(C)C(=O)c2cc(NC(=O)c3cccc(F)c3)ccc2OC[C@@H](C)N(C)C[C@@H]1C	-0.45
CCCNC(=O)N1C[C@@H]2N[C@H](C1)C2c1ccc(-c2ccc(OC)cc2)cc1 (some centres not stated)	-0.56
CCS(=O)(=O)N1CCCCN2[C@H](CO)[C@@H](c3ccc(-c4ccccc4C)cc3)[C@@H]2C1	-18*
CS(=O)(=O)N1CC(=O)N2[C@H](C1)[C@H](c1ccc(C#Cc3ccc(F)cc3)cc1)[C@@H]2CO	0.35
C[C@@H](O)C#Cc1ccc([C@H]2[C@H](CO)N3CCCCN(CC4CCOCC4)C[C@@H]23)cc1	1.2
COc1cccc(C#Cc2ccc([C@@H]3[C@@H](CO)N4C(=O)CN(C(=O)C5CC5)C[C@@H]34)cc2)c1	-1
CC(=O)N1CCCCN2[C@@H](CO)[C@H](c3ccc(C#Cc4ccccc4F)cc3)[C@@H]2C1	-0.29
C[C@H]1CN([C@@H](C)CO)C(=O)c2cc(/C=C/c3ccccc3)cnc2O[C@@H]1CN(C)S(=O)(=O)c1ccccc1F	-0.071
Cc1ccccc1-c1ccc(C2[C@@H]3CN(S(=O)(=O)Cc4ccccc4)C[C@H]2N3)cc1 (some centres not stated)	-2.4
O=C(CN1CCOCC1)N1CCCCN2[C@H](C1)[C@@H](c1ccc(C#Cc3ccccc3F)cc1)[C@@H]2CO	-5*
SMILES	IDE exosite FP
COC(=O)c1ccc(CN2CC(=O)N3[C@H](CO)[C@H](c4ccc(Br)cc4)[C@@H]3C2)cc1	-0.79
O=C(Cc1ccccn1)N1CC(=O)N2[C@H](CO)[C@@H](c3ccc(C#CC4CCCCC4)cc3)[C@H]2C1	-0.35
COC(=O)c1ccc(CN2CC(=O)N3[C@H](CO)[C@@H](c4ccc(-c5ccc(OC)cc5)cc4)[C@H]3C2)cc1	2.6
CCCN1CCC2(CC1)CN(Cc1ccc3c(c1)OCO3)[C@H](CO)c1[nH]c3cc(OC)ccc3c12	-0.73
Cc1ccc(-c2ccc([C@H]3[C@@H](CO)N4CCCCN(Cc5cncnc5)C[C@H]34)cc2)cc1	-0.17
C[C@H](NC(=O)C[C@@H]1CC[C@H]2[C@H](COc3ccc(NS(=O)(=O)c4ccc(Cl)cc4)cc3C(=O)N2C)O1)c1ccccc1	0.21
